Data: PubChem BioAssay (NCATS)
Where “and” joins values, the source holds several entries; their conditions need not be identical. Identical values can stand only once. Results filed as inconclusive are left out. A call without a number means that no potency is given here. Calls of active or inactive are those of the source. Unless noted, the call rests on the fitted dose curve; in most records, active means well fitted curve in the direction sought with a large enough effect; inconclusive means small, poorly fitted or top-dose-only effect, or another doubt; inactive means no such curve, though single readings can be large; an effect the other way counts as inactive or inconclusive.

Tests used:
[1] = Cell Viability - HepG2 (AID 433; calls by dose curve;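 further: potency means the concentration at half of the fitted maximal effect; potency for ATP loss meaning cytotoxicity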); settings: qHTS
Procedure, shortened: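 Cytotoxicity is scored as loss of intracellular ATP in HepG2 cells exposed to compounds for 40 h. Concentration-response curves, normalized to DMSO and 100 uM tamoxifen, give AC50 values.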

[2] = Cell Viability - Mesenchymal (AID 546); settings: mesenchymal cells viability, qHTS; activity change, negative = cytotoxicity: at 91.7 µM (top of the series);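 further: cells exposed to compound for 40 hours before reading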
Procedure, shortened: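 In this qHTS cytotoxicity format, glomerulus-derived human mesenchymal kidney cells received compound for 40 hr, then luciferase-based ATP quantitation. Concentration-response data were fitted with the Hill equation.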

[3] = Cell Viability - LYMP1-003 - Assay at 40 hr (AID 964); further: nearly all actives have a fitted effect of over 60% in size
Procedure, shortened: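 LYMP1-003 lymphoblastoid cells, 2500/well; 5 hr preincubation, 40 hr compound exposure, 37 C; CellTiter-Glo 30 min RT; luminescence; Hill-fit AC50. Positive control tetraoctylammonium bromide.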

[4] = Cell Viability - LYMP2-013 (AID 970); further: nearly all actives have a fitted effect of over 55% in size
Procedure, shortened: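 CellTiter-Glo luminescence (cellular ATP) read after 30 min at RT. Cells: human lymphoblastoid line, 2500/well, 24 hr compound exposure at 37 C. Tetraoctylammonium bromide positive control; AC50 via standard Hill fit of qHTS titrations.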

[5] = Cell Viability - LYMP2-017 (AID 972);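 further: cells exposed to compound for 24 hours at 37 °C; nearly all actives have a fitted effect of over 55% in size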
Procedure, shortened: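 Luminescent ATP read-out (CellTiter-Glo, 30 min RT) reports viable cell number. Cells: human lymphoblastoid line, 2500 per well, 5 hr preincubation, 24 hr compound exposure at 37 C. AC50 is derived from qHTS concentration-response data using the standard Hill model.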

[6] = Cell Viability - LYMP2-021 (AID 974);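 further: compound exposure lasts 24 hours at 37 °C; nearly all actives have a fitted effect of over 55% in size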
Procedure, shortened: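 ATP luminescence (CellTiter-Glo, 30 min RT) after 24 h compound exposure at 37 C; 2500 human lymphoblastoid cells/well, 5 h settle beforehand. Cytotoxicity = concentration-dependent ATP drop, AC50 by Hill fit.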

[7] = Cell Viability - LYMP2-023 (AID 975);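 further: cellular ATP measured by luciferase luminescence as viability proxy; cells exposed to compound for 24 hours at 37 °C; nearly all actives have a fitted effect of over 55% in size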
Procedure, shortened: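 CellTiter-Glo luminescence after 30 min at room temperature; decrease in intracellular ATP reflects toxicity. Cells: human lymphoblastoid line, 2500/well, 24 hr compound exposure at 37 C. AC50 fitted to standard Hill equation from concentration-response.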

[8] = Cell Viability - LYMP2-025 (AID 976)
Procedure, shortened: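 CellTiter-Glo luminescence (cellular ATP) after 24 h compound exposure at 37 C; LYMP2-025 human lymphoblastoid cells, 2500/well, complete medium. Tetraoctylammonium bromide positive control. AC50 by Hill equation fit of qHTS concentration-response.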

[9] = Cell Viability - LYMP2-002 (AID 977)
Procedure, shortened: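 In this qHTS viability screen, 2500 human lymphoblastoid cells per well receive compound for 24 hr at 37 C, and luciferase-based ATP luminescence gives the viability signal. Tetraoctylammonium bromide serves as positive control.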

[10] = Cell Viability - LYMP2-012 (AID 982)
[11] = Cell Viability - LYMP2-014 (AID 983); further: nearly all actives have a fitted effect of over 50% in size
Procedure, shortened: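 2500 cells/well, 5 hr 37 C; cpd 24 hr 37 C, complete medium; CellTiter-Glo 30 min RT, luminescence; ATP loss = toxicity; AC50 via Hill eqn; tetraoctylammonium bromide positive control.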

[12] = Cell Viability - LYMP2-016 (AID 984)
Procedure, shortened: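 Acute toxicity in a Coriell human lymphoblastoid line is scored as loss of intracellular ATP over 24 h of treatment in complete medium. CellTiter-Glo signal is fitted across concentrations with the Hill equation to give AC50.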

[13] = Cell Viability - LYMP2-018 (AID 985); further: nearly all actives have a fitted effect of over 50% in size
Procedure, shortened: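 2500 cells/well; 5 hr 37 C; cmpd 24 hr 37 C, complete medium; CellTiter-Glo 30 min RT; luminescence. Tetraoctylammonium bromide positive control. AC50 via Hill fit.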

[14] = Cell Viability - LYMP2-020 (AID 986); further: nearly all actives have a fitted effect of over 55% in size
Procedure, shortened: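 qHTS, 2500 cells/well; 5 hr then 24 hr compound exposure, 37 C; CellTiter-Glo luminescence after 30 min RT; ATP decrease taken as cytotoxicity; AC50 via Hill equation; tetraoctylammonium bromide positive control.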

[15] = Cell Viability - LYMP2-022 (AID 987); further: nearly all actives have a fitted effect of over 55% in size
Procedure, shortened: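 Luminescent ATP read-out (CellTiter-Glo, 30 min, RT) after 24 hr, 37 C compound exposure of 2500 human lymphoblastoid cells/well in complete medium. Cytotoxicity taken as concentration-dependent ATP loss; AC50 from standard Hill equation.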

[16] = Cell Viability - LYMP2-024 (AID 988); further: nearly all actives have a fitted effect of over 60% in size
Procedure, shortened: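 ATP-based luminescence (CellTiter-Glo, 30 min RT) after 24 h compound exposure at 37 C of 2500 lymphoblastoid cells/well; decrease in ATP taken as cytotoxicity. qHTS concentration-response fitted to standard Hill equation for AC50.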

[17] = Cell Viability - LYMP1-002 - Assay at 40 hr (AID 994); further: nearly all actives have a fitted effect of over 60% in size
Procedure, shortened: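 qHTS cytotoxicity; 2500 cells/well, 5 hr 37 C settle, compound 40 hr 37 C. CellTiter-Glo, 30 min RT, luminescence (ATP). Concentration-response, Hill fit → AC50. Pos. ctrl tetraoctylammonium bromide.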

[18] = qHTS assay for small molecule antagonists of retinoid X receptor alpha signaling (AID 588546; active means well fitted inhibition curve with a large enough effect in the signal ratio, with a control signal flat, not every such curve was filed as active; the % refers to the signal ratio;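 further: cells stimulated with 9-cis-retinoic acid as agonist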); settings: HEK293T RXRa-UAS-bla, beta-lactamase ratio, antagonist mode; measured here: W530 green channel, cytotoxicity proxy
Procedure, shortened: (§1)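 Beta-lactamase reporter inhibition, read as CCF4 fluorescence ratio (ex 405, em 460/530 nm) after 2 h at RT. HEK293T UAS-bla cells, 2500/well, were stimulated with 9-cis-RA at 500 or 100 nM final alongside test compound for 18 h at 37 C.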

[19] = target: Retinoic acid receptor RXR-alpha (Homo sapiens) (UniProt P19793); assay: as above; settings: HEK293T RXRa-UAS-bla, beta-lactamase ratio, antagonist mode
Procedure, shortened: as §1

[20] = qHTS assay for environmental chemicals that activate the Aryl hydrocarbon Receptor (AhR) signaling pathway (AID 651777); settings: 1A2-DRE human hepatoma cells, luciferase, 24 h; activation: stronger effect = higher value; further: nearly all actives have a fitted effect of over 15% in size
Procedure, shortened: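 Concentration–response screening used 1,200 1A2-DRE cells per well, 24 hr compound exposure (37 C, 5% CO2), and One-Glo luminescence as the AhR-driven CYP1A2 reporter signal.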

Chain of Retinoic acid receptor RXR-alpha (Homo sapiens) (P19793 whole entry, looked up): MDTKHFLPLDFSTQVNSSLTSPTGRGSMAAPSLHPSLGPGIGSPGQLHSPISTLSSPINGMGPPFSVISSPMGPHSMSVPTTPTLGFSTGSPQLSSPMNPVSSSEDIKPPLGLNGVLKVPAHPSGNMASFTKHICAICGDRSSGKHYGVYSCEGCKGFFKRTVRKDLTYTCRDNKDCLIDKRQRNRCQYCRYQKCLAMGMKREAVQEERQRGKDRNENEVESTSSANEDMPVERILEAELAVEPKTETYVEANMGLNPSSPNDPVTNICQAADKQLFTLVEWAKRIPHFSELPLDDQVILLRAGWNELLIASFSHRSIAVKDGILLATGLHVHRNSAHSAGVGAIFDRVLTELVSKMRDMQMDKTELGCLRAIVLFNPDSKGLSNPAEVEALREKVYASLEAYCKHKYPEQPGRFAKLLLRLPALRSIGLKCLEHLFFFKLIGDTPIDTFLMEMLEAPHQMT

Structure (SMILES)	Potency [1]	Potency [2]	Potency [3]	Potency [4]	Potency [5]	Potency [6]	Potency [7]	Potency [8]	Potency [9]	Potency [10]	Potency [11]	Potency [12]	Potency [13]	Potency [14]	Potency [15]	Potency [16]	Potency [17]	max response [18]	max response [19]	activation [20]
Cc1ccc(C(=O)O)cc1[N+](=O)[O-]	> 92 µM (inactive)	inactive	inactive	inactive	inactive	inactive	inactive	inactive	inactive	inactive	inactive	inactive	inactive	inactive	inactive	inactive	inactive	-6.14%	8.29% (inactive)	-0.0314% (inactive)
c1ccc2c(c1)ccc1ccccc12	> 92 µM (inactive)	inactive	inactive	inactive	inactive	inactive	inactive	inactive	inactive	inactive	inactive	inactive	inactive	inactive	inactive	inactive	inactive	-0.251%	9.87% (inactive)	0.646% (inactive) and 0.0503% (inactive)
c1ccc(CSCc2ccccc2)cc1	> 92 µM (inactive)	inactive	inactive	inactive	inactive	inactive	inactive	inactive	inactive	inactive	inactive	inactive	inactive	inactive	inactive	inactive	inactive	-3.11%	1.24% (inactive)	-0.759% (inactive)
CC(=O)OC(C(=O)c1ccccc1)c1ccccc1 (stereo unspecified)	> 92 µM (inactive)	inactive	inactive	inactive	inactive	inactive	inactive	inactive	inactive	inactive	inactive	inactive	inactive	inactive	inactive	inactive	inactive	-6.89%	22.3% (inactive)	-0.426% (inactive)
CCCCCCCCC1CO1 (stereo unspecified)	> 92 µM (inactive)	inactive	inactive	inactive	inactive	inactive	inactive	inactive	inactive	inactive	inactive	inactive	inactive	inactive	inactive	inactive	inactive	-6.6%	-3.61% (inactive)	0.826% (inactive)
CCCCC(CC)COCCCN (stereo unspecified)	> 92 µM (inactive)	inactive	inactive	inactive	inactive	inactive	inactive	inactive	inactive	inactive	inactive	inactive		inactive	inactive	inactive	inactive	3.99%	10.8% (inactive)	-0.398% (inactive)
CN(C)c1ccc(Cc2ccc(N(C)C)cc2)cc1	> 92 µM (inactive)	inactive	inactive	inactive	inactive	inactive	inactive	inactive	inactive	inactive	inactive	inactive	inactive	inactive	inactive	inactive	inactive	3.74% and -6.02%	1.04% (inactive) and -36.9% (inactive)	8.36% (inactive) and 2.98% (inactive)
Oc1ccc2c(c1)OCO2	> 92 µM (inactive)	inactive	inactive	inactive	inactive	inactive	inactive	inactive	inactive	inactive	inactive	inactive	inactive	inactive	inactive	inactive	inactive	5.56%	10.9% (inactive)	-0.0594% (inactive)
NC(=O)c1ccc([N+](=O)[O-])cc1	> 92 µM (inactive)	inactive	inactive	inactive	inactive	inactive	inactive	inactive	inactive	inactive	inactive	inactive	inactive	inactive	inactive	inactive	inactive	-6.07%	-5.31% (inactive)	-1.24% (inactive)
Nc1ccc(N=Nc2ccccc2)c(N)c1	> 92 µM (inactive)		inactive	inactive	inactive	inactive	inactive	inactive	inactive	inactive	inactive	inactive	inactive	inactive	inactive	inactive	inactive	-9.61%	-15% (inactive)	
Brc1ccc(-c2ccccc2)cc1	> 92 µM (inactive)	inactive	inactive	inactive	inactive	inactive	inactive	inactive	inactive	inactive	inactive	inactive	inactive	inactive	inactive	inactive	inactive			11.7% (inactive)
CC(C)S	> 92 µM (inactive)	inactive	inactive	inactive	inactive	inactive	inactive	inactive	inactive	inactive	inactive	inactive	inactive	inactive	inactive	inactive	inactive	0.793%	1.63% (inactive)	-2.58% (inactive)
Oc1c(Cl)cc(Cl)c(Cl)c1Cl	> 92 µM (inactive)	inactive	inactive	inactive	inactive	inactive	inactive	inactive	inactive	inactive	inactive	inactive	inactive	inactive	inactive	inactive	inactive	-1.63% and -16.2%	4.04% (inactive) and 5.02% (inactive)	-0.427% (inactive)
Brc1cc(Br)c(Oc2cc(Br)c(Br)cc2Br)cc1Br	> 92 µM (inactive)	inactive	inactive	inactive	inactive	inactive	inactive	inactive	inactive	inactive	inactive	inactive	inactive	inactive	inactive	inactive	inactive			-1.17% (inactive)
C=C(C#N)C(=O)OCC	> 92 µM (inactive)	inactive	inactive	inactive	inactive	inactive	inactive	inactive	inactive	inactive	inactive	inactive	inactive	inactive		inactive	inactive	-6.72%	9.58% (inactive)	-0.801% (inactive)
CCCCC(CC)COC(=O)COc1ccc(Cl)cc1Cl (stereo unspecified)	> 92 µM (inactive)	inactive	inactive	inactive	inactive	inactive	inactive	inactive	inactive	inactive	inactive	inactive	inactive	inactive	inactive	inactive	inactive	0.541% and -5.28%	18.5% (inactive) and 4.05% (inactive)	0.535% (inactive) and 1.47% (inactive)
CCCCCCN	> 92 µM (inactive)	inactive	inactive	inactive	inactive	inactive	inactive	inactive	inactive	inactive	inactive	inactive	inactive	inactive	inactive	inactive	inactive	-7.66%	2.42% (inactive)	-0.159% (inactive)
Nc1ccccc1O	> 92 µM (inactive)	inactive		inactive	inactive	inactive	inactive	inactive	inactive	inactive	inactive	inactive	inactive	inactive		inactive	inactive	21.2%	-7.25% (inactive)	
c1c[nH]cn1	> 92 µM (inactive)	inactive	inactive	inactive	inactive	inactive	inactive	inactive	inactive	inactive	inactive	inactive	inactive	inactive	inactive	inactive	inactive	-8.47%	-1.89% (inactive)	-1.48% (inactive)
Cc1ccc2ccc3cccc4ccc1c2c34	> 92 µM (inactive)	inactive	inactive	inactive	inactive	inactive	inactive	inactive	inactive	inactive	inactive	inactive	inactive	inactive	inactive	inactive	inactive	-6.82%	-1.11% (inactive)	5.12% (inactive)
O=[N+]([O-])c1ccc(F)cc1F	> 92 µM (inactive)	inactive	inactive	inactive	inactive	inactive	inactive	inactive	inactive		inactive	inactive	inactive				inactive	-4.17%	10.7% (inactive)	0.688% (inactive)
COc1ccc(C(=O)Nc2ccccc2)cc1[N+](=O)[O-]	> 92 µM (inactive)	inactive	inactive	inactive		inactive	inactive	inactive	inactive	inactive	inactive	inactive	inactive			inactive	inactive	-10.5%	-8.72% (inactive)	
O=C1OC(=O)c2ccccc21	> 92 µM (inactive)	inactive	inactive	inactive		inactive	inactive	inactive	inactive	inactive	inactive	inactive	inactive	inactive	inactive	inactive	inactive	4.94%	20.4% (inactive)	
Brc1cc(Oc2cc(Br)c(Br)c(Br)c2Br)c(Br)c(Br)c1Br	> 92 µM (inactive)	inactive	inactive	inactive	inactive	inactive	inactive	inactive	inactive	inactive	inactive	inactive	inactive	inactive	inactive	inactive	inactive	11.5% and 5.63%	8.94% (inactive) and -3.66% (inactive)	-1.15% (inactive) and -2.65% (inactive)
CCCCOC(=O)COc1ccc(Cl)cc1Cl	> 92 µM (inactive)	inactive	inactive	inactive	inactive	inactive	inactive	inactive	inactive	inactive	inactive	inactive	inactive	inactive	inactive	inactive	inactive	-10.2% and -6.39%	5.43% (inactive) and -12.7% (inactive)	
c1ccncc1	> 92 µM (inactive)	inactive	inactive	inactive	inactive	inactive	inactive	inactive	inactive	inactive	inactive	inactive	inactive	inactive	inactive	inactive	inactive			-1.01% (inactive)
OCC(CO)(CBr)CBr	> 92 µM (inactive)	inactive	inactive	inactive	inactive	inactive	inactive	inactive	inactive	inactive	inactive	inactive	inactive	inactive	inactive	inactive	inactive	6.52% and -5.45%	4.02% (inactive) and -1.76% (inactive)	0.992% (inactive) and 2.31% (inactive)
